Measured values reported in PubChem BioAssay (NCI).
The panel holds about 83,000 compounds, 20% with a hit somewhere; the sample as a whole holds those more often.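 Results are percent growth after 48 hours of single-concentration exposure. 100 means growth as in untreated cells, lower positive values show inhibition; negative values down to -100 show cell death.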 Activity calls are given as the source filed them. The calls were made as follows: active = growth percent below 10; inactive = the rest.

Tested on: MCF7 breast
Assay: NCI-60 one-dose screen, 48 h (100 = growth as untreated, 0 = no growth, -100 = all killed)
Conditions: 10 µM unless noted

| Compound | growth |
| --- | --- |
| O=C(NNC(=O)N1c2ccccc2C=Cc2ccccc21)c1ccc2ccccc2c1 | 86% (inactive) |
| CCOC(=O)C1C(=O)C=C(c2ccc(OC)cc2)CC1c1sc(N(C)Cc2ccccc2)nc1Cl (centres undefined) | 83.5% (inactive) |
| CCc1cnc(=S)n(-c2ccccc2)c1 | 108% (inactive) |
| CCN(CC)c1ccc2[nH]c3c(C(N)=O)cc(=O)c(=O)c=3oc2c1 | -31.5% (active) |
| O=[N+]([O-])c1ccc(Sc2ncccn2)c([N+](=O)[O-])c1 | 34.4% (inactive) |
| C/C(=C\c1ccc(OCC(=O)O)c(Cl)c1Cl)[N+](=O)[O-] | 103% (inactive) |
| CC(C)CC1NC(C)(C)CO1 (centres undefined) | 104% (inactive) |
| CC(NNC(C)c1ccccc1)c1ccccc1 (centres undefined) | 113% (inactive) |
| CC(C)(C)n1cc(-c2ccnc(NCCCNS(=O)(=O)c3ccc(C(F)(F)F)cc3)c2)c(-c2cccc(O)c2)n1 | 1.14% (active) |
| CC(C)(C)n1cc(-c2ccnc(NCCCNS(=O)(=O)c3ccc(Br)cc3)c2)c(-c2cccc(O)c2)n1 | 7.27% (active) |
| Cn1cc(-c2cnc3ccc(NC(=O)Nc4ccc(F)c(Br)c4)cc3n2)cn1 | 3.7% (active) |
| CC(C)(C)c1[nH]nc2c1C(c1cc3ccccc3[nH]c1=O)Nc1cc(C(=O)Nc3ccc(Cl)cc3)ccc1N2 (centres undefined) | 27.8% (inactive) |
| O=C([O][Sn]([O]C(=O)c1ccccn1)([c]1ccccc1)[c]1ccccc1)c1ccccn1 | 31.8% (inactive) |
| CC(C)(C)n1cc(-c2ccnc(NCCCNS(=O)(=O)c3ccc(Cl)cc3)c2)c(-c2cccc(O)c2)n1 | -12.1% (active) |
